Shown are actives, neighbours in structure and some others; about 4.5% of the full set was active somewhere.
Rce1 inh: blocks yeast Ras-converting enzyme. Q03530. yeast membranes, quenched prenylated peptide cleavage fluorescence. calls only. 290,000 compounds, 0.27% hits;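 active = fall in fluorescence gain of 50% or more versus controls, with final raw signal at or below 3038400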;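 also: plate controls were neutral control wells for no effect and wells lacking membranes for full effect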
Efflux pump inh: antifungal efflux pump inhibition, Nile Red retention. S. cerevisiae Candida pump triplex. inhibition, % at 10 µM. 330,000 compounds, 0.44% hits;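 active = plate passing quality check with inhibition over a set limit, or well fluorescence over plate mean plus 4 SD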;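 also: Nile Red retained in pooled yeast measured as flow cytometry median fluorescence; 0% = buffer negative control and 100% = Enniatin B positive control; higher means more Nile Red kept so more efflux inhibition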
GRK2 aptamer HTS: inhibitors of human GRK2 displacing RNA aptamer; AID 488847; P25098; 330,000 compounds, 0.59% hits; bead flow cytometry, FAM-aptamer displacement from GRK2; inhibition of aptamer binding, % at 10 µM;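 active = inhibition of aptamer binding above 40%, roughly 3 SD of noise, on plates passing a quality check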;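 also: median bead fluorescence of bound FAM aptamer so fluorescent compounds give negative values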
Rtt109 Vps75: C. albicans Rtt109 histone acetyltransferase inhibition. inhibition, % at 34.9 µM. 330,000 compounds, 0.16% hits. purified Rtt109/Vps75, ThioGlo CoA-SH fluorescence, 4 h;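 active = inhibition of at least 50% in every replicate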
HDAC3 inhib: human HDAC3 inhibition; O15379; recombinant HDAC3, fluorogenic peptide/trypsin coupled, fluorescence; inhibition, % at 8.3 µM; 320,000 compounds, 0.15% hits; in the data active = inhibition above about 26%, passing the limit was not always enough
ALR inh: human ALR oxidase inhibition via reduced H2O2; purified ALR, DTT oxidation, H2O2 HRP-luminol luminescence; inhibition, % (test concentration not listed); 290,000 compounds, 3.8% hits;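 active = mean replicate inhibition above about 79%, with every replicate also reaching it, limit read from the data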
Target sequence (P55789 whole entry, looked up): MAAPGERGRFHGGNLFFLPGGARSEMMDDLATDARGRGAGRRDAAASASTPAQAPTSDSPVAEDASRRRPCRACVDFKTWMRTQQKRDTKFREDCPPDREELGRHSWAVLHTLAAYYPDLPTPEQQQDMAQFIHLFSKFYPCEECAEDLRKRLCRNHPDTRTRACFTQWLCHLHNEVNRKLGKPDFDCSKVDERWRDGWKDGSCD
Starred values were filed as active, the others as inactive; i = inactive; ? = inconclusive; . = no result shown.

SMILES	Rce1 inh	Efflux pump inh	GRK2 aptamer HTS	Rtt109 Vps75	HDAC3 inhib	ALR inh
O=c1[nH]c(=S)[nH]c2sc3c(c12)CCCCCC3	i	0	1	2	5	27
O=C(CSc1ccccn1)c1ccc2c(c1)OCO2	i	0	2	6	4	68
CCN(CC)c1ccc(C(=O)O)cc1	i	0	2	-3	3	37
Cc1c(NC(=O)C(C)OC(=O)COc2ccc(C#N)cc2)c(=O)n(-c2ccccc2)n1C (centres undefined)	i	0	0	.	-1	3
CCOCC(=O)Nc1cc(Cl)c(OC)cc1OC	i	0	0	.	-1	-7
CCOC(=O)C1CCCN(c2cc(=O)n(C3CCCCC3)c(=O)[nH]2)C1 (centres undefined)	i	0	0	59*	2	-1
Cc1c(Cl)c(-c2n[nH]c(=S)n2CC(C)C)nn1C	i	0	2	2	9	93*
CC(C)NS(=O)(=O)c1ccc(NC(=O)C(C)OC(=O)CCC2CCCC2)cc1 (centres undefined)	.	0	0	0	24	.
Cc1ccc(C2CC2c2n[nH]c(=S)n2-c2ccc(C)cc2)cc1 (centres undefined)	i	0	1	16	2	36
CC(C)c1ccc(NC2CCCN(C(=O)c3cnsn3)C2)cc1 (centres undefined)	i	-3	0	11	-1	96*
O=C1CCc2cc(Br)ccc2O1	.	.	.	1	.	.
COC(=O)c1nnn(-c2nonc2N)c1CN1CCc2ccccc21	i	0	0	22	-7	98*
O=C(COc1ccccc1C(=O)NCc1ccccn1)Nc1ccc(Br)cc1	i	0	0	7	0	32
CN(C)CC1CC/C(=C\c2ccc(O)cc2)C1=O (centres undefined)	.	.	.	-8	.	.
COc1cc([C@@H]2Oc3cc(C4Oc5cc(O)cc(O)c5C(=O)[C@H]4O)ccc3O[C@H]2CO)ccc1O (some centres undefined)	.	0	0	14	-2	99*
O=C(O)C(CCC(C(=O)O)c1ccccc1)c1ccccc1 (centres undefined)	.	.	.	5	.	.
CC1CCN(S(=O)(=O)c2ccc(C(=O)Nc3sccc3C(N)=O)cc2)CC1	i	0	1	-32	-6	9
O=C(COC(=O)c1cccs1)NCCN1C(=O)CSC1=O	i	0	1	.	-4	1
CCCCn1c(N)c(N(CC)C(=O)C2COc3ccccc3O2)c(=O)[nH]c1=O (centres undefined)	.	.	.	3	.	.
O=C(Nc1cc(Br)c(O)c(Br)c1)c1cccc(NC(=O)c2ccco2)c1	i	0	2	5	-5	98*
COc1ccc(-c2nc(CS(=O)(=O)CC(=O)NCc3cccc(OC)c3OC)c(C)o2)cc1	i	0	2	-2	.	0
CCOC(=O)c1c(NC(=O)CSC(=S)N2CCOCC2)sc(C)c1C	i	0	1	-9	-4	98*
COc1cccc(NC(=S)Nc2ccc(O)cc2)c1	i	0	2	-3	8	99*
CC(C)N1CCC(N2CCN(C3CCCCC3)CC2CCO)CC1 (centres undefined)	i	0	0	18	-2	-3
O=C(CSc1nnc2n1CCCCC2)Nc1ccc(N2CCOCC2)cc1	i	0	0	-10	-3	86*
SMILES	Rce1 inh	Efflux pump inh	GRK2 aptamer HTS	Rtt109 Vps75	HDAC3 inhib	ALR inh
CC(=O)Nc1ccc(SCC(=O)N(C)C2CCS(=O)(=O)C2)cc1 (centres undefined)	i	0	0	?	-6	98*
CN(C)CCCN1c2ccccc2Sc2ccc(Cl)cc21	i	0	0	5	4	98*
O=C(c1ccc(-c2ccccc2)cc1)C1CCCN(Cc2ccncc2)C1 (centres undefined)	i	0	0	7	9	8
CC(C)C(=O)NCCSc1c[nH]c2ccccc12	i	0	2	-1	2	99*
C=CCn1c(-c2cc(OC)cc(OC)c2)n[nH]c1=S	i	0	5	-14	-1	96*
Cc1ccc2cn[nH]c2c1N	i	0	1	-4	1	85*
O=[N+]([O-])c1ccc(-c2cnc(NO)nc2)cc1	i	0	0	-2	5	99*

Source: PubChem BioAssay (several laboratories)
